H9c2 protect – cardioprotection against H2O2-induced cell death, primary screen, uHTS, H9c2 cells, ATPLite luminescence; AID 588492, 2011; protection from H2O2 cell death, % at 20 µM; H9c2 cardiomyocytes, H2O2 injury protection, 2 h; 0.63% of 360,000 active;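 active means compounds giving at least 50% protection of heart cells from peroxide-induced death in the single-dose screen, raw or plate-pattern-corrected value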;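 further: 0% = DMSO wells with peroxide and 100% = DMSO wells without peroxide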
SUMO HTRF inh – inhibitors of in vitro SUMOylation cascade, primary screen, biochemical, HTRF, uHTS. SUMO-conjugating enzyme UBC9 (Homo sapiens), P63279. HTRF SUMOylation assay, SAE1/SAE2 + UBC9. inhibition, % at 35 µM. 0.36% of 290,000 active; in the data active means inhibition above about 50%, passing the limit was not always enough; inconclusive means no clear call, values can overlap the other calls
Target sequence (P63279 whole entry, looked up): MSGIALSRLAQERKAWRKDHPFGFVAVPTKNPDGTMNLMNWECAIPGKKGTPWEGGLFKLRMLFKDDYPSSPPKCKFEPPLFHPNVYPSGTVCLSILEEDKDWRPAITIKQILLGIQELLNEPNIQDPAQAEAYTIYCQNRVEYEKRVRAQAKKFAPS
NTR1 agonist – agonists of human NTR1, primary screen, imaging, U2OS cells, beta-arrestin-GFP, high content. NTR1-U2OS beta-arrestin-GFP spot imaging, agonist mode. activation, % at 20 µM. 0.17% of 330,000 active. Neurotensin receptor type 1 (Homo sapiens), P30989;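 active means activation at or above 40% of the spot to cytoplasm intensity ratio, with at least 20 cells analyzed; inconclusive means wells under 20 cells, flagged as cytotoxic or low count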;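 further: 0% = DMSO without peptide and 100% = 100 nM NTR1 peptide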
Target sequence (P30989 whole entry, looked up): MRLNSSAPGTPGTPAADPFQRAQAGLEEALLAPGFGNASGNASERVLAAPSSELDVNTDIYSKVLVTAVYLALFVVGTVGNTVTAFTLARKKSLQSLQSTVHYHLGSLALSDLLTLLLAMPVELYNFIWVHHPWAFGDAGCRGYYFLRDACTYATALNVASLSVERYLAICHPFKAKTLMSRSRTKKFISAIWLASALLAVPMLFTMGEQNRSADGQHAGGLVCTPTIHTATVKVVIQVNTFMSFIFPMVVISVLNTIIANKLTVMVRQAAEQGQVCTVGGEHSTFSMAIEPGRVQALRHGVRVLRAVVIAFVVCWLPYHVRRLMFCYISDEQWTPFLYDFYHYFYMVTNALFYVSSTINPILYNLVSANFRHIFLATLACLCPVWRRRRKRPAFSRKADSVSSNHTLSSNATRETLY
ALR H2O2 inh – inhibitors of human ALR sulfhydryl oxidase, primary screen, biochemical, H2O2 detection, HRP-luminol luminescence, single point; FAD-linked sulfhydryl oxidase ALR (Homo sapiens), P55789; purified ALR, DTT oxidation; inhibition, % (test concentration not listed); 3.8% of 290,000 active;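 active means mean replicate inhibition above about 79%, with every replicate also reaching it, limit read from the data; inconclusive means only one of the two criteria met; inactive means mean below limit and not every replicate reaching it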
* marks the source's active call; other numbers are inactive results; ? = inconclusive; · = no result given. Hits are enriched below; roughly 3.9% of the tested compounds scored in any of these assays.

SMILES	H9c2 protect	SUMO HTRF inh	NTR1 agonist	ALR H2O2 inh
C[C@@H](NC(=O)c1[nH]cnc1C(=O)Nc1ccccc1)c1ccccc1	24	·	27	-4
COc1ccc(-c2nnn(Cc3ccccc3)n2)cc1OC	0	-4	0	2
Cn1c(SCC(=O)Nc2ccccc2F)nc2c(c1=O)SCC2	-8	6	0	88*
CC(c1ccco1)N(C(=O)Nc1ccc(Cl)cc1)c1ccccn1 (stereo not given)	-7	-36	2	-1
O=C(CCNS(=O)(=O)c1ccccc1C(F)(F)F)N1CCN(c2ccccc2O)CC1	8	·	-1	99*
COc1ccc(S(=O)(=O)N2CCCCC2)cc1NC(=O)CN1C(=O)NC(C)(C2CC2)C1=O (stereo not given)	-1	·	2	·
CCNC(=O)NC(=O)C(C)Sc1nc2cc(C(=O)OC)ccc2c(=O)n1-c1ccccc1 (stereo not given)	30	4	0	4
N#Cc1c(NC(=O)CSc2nnc(-c3ccco3)n2-c2ccccc2)sc2c1CCC2	-1	22	2	5
O=C(NCCN1CCN(c2ccccc2F)CC1)C1CCCN(S(=O)(=O)c2cnc[nH]2)C1 (stereo not given)	4	0	-2	88*
CC(OC(=O)c1cc2c(ccc3ccccc32)oc1=O)c1nc2ccccc2s1 (stereo not given)	69*	-13	10	·
O=C1CC(N(C(=O)c2ccco2)c2ccc(F)cc2)C(=O)N1c1ccc(F)cc1 (stereo not given)	1	12	-1	-6
CCc1nnc(NC(=O)C2CC(=O)N(CCc3ccccc3)C2)s1 (stereo not given)	8	10	9	-5
CCOC(=O)SC1=N/C(=C\c2ccc(N(C)C)cc2)C(=O)S1	-1	-2	-2	84*
Cc1ccc(CCNC(=O)CS(=O)Cc2nc(-c3cccs3)oc2C)cc1 (stereo not given)	-3	21	2	·
Cc1ccc(CN2CCC(CNS(=O)(=O)c3ccc(-c4ccc(=O)[nH]n4)s3)CC2)cc1	-1	1	0	5
Cc1nc2ccc(S(=O)(=O)NCC(=O)N(C)Cc3ccccc3)cc2s1	8	2	0	99*
O=c1cc(CN2CCN(Cc3ccccc3)CC2)c2ccc(O)c(O)c2o1	43	4	0	100*
O=C(C1CCN(S(=O)(=O)N2CCC3(CC2)OCCO3)CC1)N1CCc2ccccc2C1	-3	12	2	-8
O=C(CSCc1ccc(F)cc1)NC1CCCC1	-1	-4	1	-4
FC(F)(F)c1ccc(Cl)c(-n2c(-c3cc(C4CC4)[nH]n3)n[nH]c2=S)c1	1	-3	-1	78*
CCCN1CCC(=O)N([C@H](CSc2ccc(OC)cc2)CC(C)C)CC1	-7	-4	-6	99*
CN(C)c1ccc(/C=C(/C#N)C(=O)NCc2ccccc2)o1	13	-10	-4	38
O=C(CSc1nc2ncccc2[nH]1)Nc1ccc2c(c1)OCO2	15	17	1	·
Nc1n[nH]c(N)c1N=Nc1ccccc1	12	4	0	95*
O=C1CSC(c2ccccc2[N+](=O)[O-])N1c1cccc(F)c1 (stereo not given)	-4	11	2	99*
SMILES	H9c2 protect	SUMO HTRF inh	NTR1 agonist	ALR H2O2 inh
O=[N+]([O-])c1cc(S(=O)(=O)C(F)(F)F)ccc1Sc1nc2ccccc2s1	-36	20	-1	98*
CC1CCCCC1n1c(-c2cccnc2)n[nH]c1=S (stereo not given)	-7	5	3	87*
Cc1ccc(O)c(C=Nc2ccc3[nH]ncc3c2)c1	7	37	-1	?
CC(C)c1ccc(NC(=O)/C(C#N)=C/c2ccncc2)cc1	3	-6	0	36
Cc1csc(NC(=O)c2ccco2)n1	-6	-10	-1	-13
COc1ccc(/C=N/NC(=O)C(N)=O)c(OC)c1OC	2	37	1	5
COc1cc(C[C@@H](C)[C@@H](C)Cc2ccc(O)c(OC)c2)ccc1O	-5	·	15	50
CN(C)c1ccc(NC(=O)CC2NCCNC2=O)cc1 (stereo not given)	10	-2	1	99*
COC(=O)NCC(c1ccc2c(c1)OCO2)N1CCN(c2ccc(OC)cc2)CC1 (stereo not given)	3	2	0	91*
N#Cc1ccc(CN2CCN(C(=O)Cn3nc(C(N)=O)c4ccccc4c3=O)CC2)cc1	0	7	-1	-11
Cc1ccc(NC(=O)Nc2ccc3c(c2)CCC3)c(C)c1	-4	7	0	-9
C=CCOc1cccc(C(=O)/C=C2/C(=O)Nc3ccccc32)c1	-19	3	66*	·
COC(=O)CCc1c(C)c(C(=O)c2ccco2)c2ccccn12	9	7	6	23
CC1CCN(c2ccc(NC(=O)c3ccc([N+](=O)[O-])o3)cc2)CC1	-15	·	42*	·
COc1ccc(-c2cc(N)n(S(=O)(=O)c3ccc(C)cc3)n2)c(OC)c1	-23	21	1	99*
CCN(CC)S(=O)(=O)c1ccc(OC)c(NC(=O)c2ccc(N3CCCC3=O)cc2)c1	3	·	1	·
O=S(=O)(c1ccc(N2CCCC2)nc1)N1CCCC1	-4	18	2	0
Cn1c(O)c(N=NC(=O)c2ccco2)c2ccccc21	-7	12	1	2
COc1ccccc1C(=O)NCCCNC(=O)c1cnccn1	-1	2	0	-4
N#CC1=C(N)Oc2cc(N)ccc2C1c1ccc(F)cc1 (stereo not given)	1	14	-2	98*
COc1cc(-c2c(C#N)c(=O)[nH]c3c2c(C)nn3-c2ccccc2)ccc1O	3	21	1	99*
O=C(NNC(=O)C1CCC1)c1ccccc1F	2	·	2	-1
Cc1oc(-c2cccc(Cl)c2)nc1CS(=O)(=O)CC(=O)NC1CC1	-2	5	0	90*
CO[C@H]1C=CO[C@@]2(C)Oc3c(C)c(O)c4c(O)c(c(C=NN5CCN(C6CCCC6)CC5)c(O)c4c3C2=O)NC(=O)C(C)=CC=C[C@H](C)[C@H](O)[C@@H](C)[C@@H](O)[C@@H](C)[C@H](OC(C)=O)[C@@H]1C	·	52*	2	·
COc1cc2c(C#CCCO)c(-c3ccsc3)oc(=O)c2cc1OC	64*	·	7	-1
NC(=O)N/N=C/c1sc(N2CCCCC2)nc1-c1cccs1	-12	·	4	97*
Cc1cc(NC(=O)CCc2ccc(S(=O)(=O)N3CCOCC3)cc2)n(-c2ccccc2)n1	-12	1	-1	-9
Oc1cc2ccccc2cc1-c1n[nH]c(=S)o1	16	26	0	97*
